# Hits are enriched below; roughly 3.1% of the tested compounds scored in any of these assays.
# TRb-SRC2 inh – inhibitors of human thyroid hormone receptor beta-SRC2 interaction | P10828 | TRbeta-SRC2 peptide binding, fluorescence polarization; receptor liganded with 1 µM T3 | Potency, µM (doses to about 106 µM), inactives show top-dose activity change, negative = inhibition, hits mostly inhibitors | hit rate 0.065% among 280,000;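 note: plate controls were bound peptide for no effect and peptide without receptor for full effect; nearly all actives have a fitted effect of over 50% in size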
#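 Quantitative HTS by FP: 0.6 uM TRb LBD, 20 nM labeled SRC2 20-mer, 1 uM T3, 5% DMSO; 5 hr ambient incubation; % activity per concentration and potencies from concentration series.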
# Tau fibril FP – blocks human tau fibril formation measured by polarization. P10636. K18 P301L tau heparin fibrillization, Alexa594 FP, 6 h. Potency, µM (top dose mostly 57.7 µM), for inactives: top-dose activity, negative = inhibition, hits mostly inhibitors. hit rate 0.39% among 280,000; note: nearly all actives have a fitted effect of over 55% in size
# Target sequence (P10636 561-689 P618L limits assumed): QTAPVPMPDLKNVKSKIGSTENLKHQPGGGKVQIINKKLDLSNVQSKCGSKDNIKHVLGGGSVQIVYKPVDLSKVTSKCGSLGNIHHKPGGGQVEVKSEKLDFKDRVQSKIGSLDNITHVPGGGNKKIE
#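 Steps: dispense K18 P301L tau (15 uM plus 0.24 uM Alexa 594 tracer, final) in pH 7 sodium acetate; add compound; add heparin (20 uM final); incubate 6 hr, 37 C; add ThT (30 uM final); after 1 hr ambient, read FP.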
# Tau fibril ThT – blocks human tau fibril formation measured by thioflavin T; P10636; recombinant tau K18 P301L, heparin-induced fibrillization, ThT fluorescence; Potency, µM (highest dose often 57.4 µM), for inactives: top-dose activity, negative = inhibition, most hits filed as inhibitors; hit rate 2.1% among 270,000; AID 1460; note: nearly all actives have a fitted effect of over 55% in size
#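 Recombinant human tau K18 fragment […] carrying P301L, 15 uM unlabeled plus 0.24 uM Alexa 594-labeled, was fibrillized with 20 uM heparin in 100 mM sodium acetate pH 7 for 6 hr at 37 C; 30 uM ThT fluorescence read after 1 hr.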
# Tau fluor cs – counter-screen for tau fibril formation inhibitors; tau K18 P301L Alexa594 fluorescence, heparin fibrillization; Potency, µM (titrated, usually from 57.7 µM), for the others: at the top dose activity change, negative = decrease; hit rate 0.93% among 280,000; note: nearly all actives have a fitted effect of over 55% in size
#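 Human tau K18 P301L (15 uM unlabeled, 0.24 uM Alexa 594-labeled) in 100 mM sodium acetate pH 7 with 20 uM heparin, 6 hr at 37 C. ThT 30 uM added, 1 hr ambient; Alexa 594 FP and total fluorescence read at 555/632 nm.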
# GoLoco inh red – blocks human Gai1 binding to RGS12 GoLoco peptide, red readout | P63096 | Gai1:RGS12 GoLoco peptide FP, rhodamine, 10 min | Potency, µM (series often up to 61.6 µM), for inactives: at the top dose activity, negative = inhibition, hits mostly inhibitors | hit rate 0.44% among 230,000 | AID 880; active = well fitted inhibition curve with a large enough effect, not every such curve was filed as active; inactive = no such curve, though single readings can be large or run the other way; note: nearly all actives have a fitted effect of over 30% in size
# Target sequence (P63096 whole entry, looked up): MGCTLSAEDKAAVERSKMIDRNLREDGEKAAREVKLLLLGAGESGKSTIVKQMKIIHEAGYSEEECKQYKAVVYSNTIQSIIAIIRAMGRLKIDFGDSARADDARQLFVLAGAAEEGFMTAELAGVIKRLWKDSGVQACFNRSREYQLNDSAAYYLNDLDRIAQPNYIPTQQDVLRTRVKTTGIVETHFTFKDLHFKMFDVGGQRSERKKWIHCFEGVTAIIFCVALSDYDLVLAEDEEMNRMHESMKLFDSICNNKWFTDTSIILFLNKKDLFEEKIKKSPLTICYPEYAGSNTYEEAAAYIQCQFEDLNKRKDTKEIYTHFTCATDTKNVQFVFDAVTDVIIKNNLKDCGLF
# TexasRed fluor – Texas Red fluorescence interference in TRb-SRC2 counter-screen; TRb/SRC2 Texas Red total fluorescence interference; hit rate 0.29% among 280,000; AID 1479; Potency, µM (series often up to 106 µM), without a hit: at the top dose fluorescence change, negative = quenching; active = well fitted curve in either direction with a large enough effect; inconclusive = small, poorly fitted or top-dose-only effect
#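 Flags fluorescent or light-absorbing compounds by total fluorescence, S + 2P, at 555 nm excitation and 632 nm emission. Mixture: 20 nM Texas Red SRC2 peptide, 0.6 uM human TRb LBD, 1 uM T3, 5% DMSO; compound exposure 5 h at ambient temperature.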
# * marks the source's active call; other numbers are inactive results; ? = inconclusive; . = not tested or not shown; ! = a repeat was not active; [ ] = another dose, or the depositor's remark. Unless noted, calls come from the whole dose curve; as a rule, active = well fitted curve in the direction sought with a large enough effect; inconclusive = small, poorly fitted or top-dose-only effect, or another doubt; inactive = no such curve, though single readings can be large; an effect the other way counts as inactive or inconclusive. Unless noted, % is set by controls: 0 for no effect and ±100 for the full control effect; potency is the fitted concentration of half-maximal effect.
SMILES,TRb-SRC2 inh,Tau fibril FP,Tau fibril ThT,Tau fluor cs,GoLoco inh red,TexasRed fluor
CCN(CC)CC(=O)Nc1c(Br)ccc2c1OCO2,-3%,3%,3%,-1%,-5%,-2%
Cc1[nH][nH]c(=O)c1C(c1ccc(-c2cccc(Cl)c2)o1)c1c(C)[nH][nH]c1=O,?,?,.,?,8%,-2%
CC(C)COc1ccc(-c2nonc2NC(=O)c2ccc(F)cc2)cc1,0%,-17%,?,-15%,.,0%
CCCCCCC(=O)N/N=C/Cc1ccccc1,9%,2%,8%,0%,-10%,-1%
CCOC(=O)C1(C)/C(=N/Nc2cccc(Cl)c2)C(=O)C(=O)N1c1ccccc1 (stereo not drawn),-10%,-4%,20µM*,-16%,2%,-1%
COc1ccccc1NC(=O)NCCCN1CCN(c2cccc(Cl)c2)CC1,7%,9%,-18%,-24%,-2%,-1%
CN(C)NC(=O)c1ccsc1NC(=O)c1ccc(S(=O)(=O)N(C)C)cc1,-5%,-17%,-8%,-9%,-3%,-4%
O=C(Oc1ccc(/C=N/Nc2ccccc2)cc1)c1ccccc1,1%,7%,?,?,2%,1%
COC(=O)c1ccc(NC(=O)Nc2ccc(F)c(Cl)c2)cc1,1%,16µM*,?,?,0%,-1%
Cc1ccc([N+](=O)[O-])cc1S(=O)(=O)NCCc1c(C)[nH]c2ccccc12,-8%,19%,?,?,14%,-3%
COc1cc(OC)c(C2C=C(c3ccc(C)cc3)Nc3c(C(=O)Nc4ccccc4)cnn32)cc1OC (stereo not drawn),-3%,9%,-13%,18µM*[quencher],.,3%
Cc1csc(N/N=C\c2cccnc2)n1,4%,-9%,?,?,-1%,-4%
CCOC(=O)COc1c(Cl)cc(C2NC(=S)NC(c3ccccc3)=C2C(C)=O)cc1OC (stereo not drawn),-1%,6%,1%,-7%,7%,2%
CCCC1CC(CSc2ncn[nH]2)OC1=O (stereo not drawn),-4%,-3%,4%,9%,-2%,-1%
CC(=O)N(C)c1ccc(N=Nc2c(C)[nH]n(C(N)=S)c2=O)cc1,-4%,-17%,?,-11%,-5%,1%
Clc1ccc(-c2cnn3c(-c4ccncc4)ccnc23)cc1,5%,2%,2.5µM*,1%,3%,-1%
Cc1c(NC2=C(Cl)C(=O)N(c3ccccc3)C2=O)c(=O)n(-c2ccccc2)n1C,-4%,?,?,-18%,-7%,2%
CCOc1ccc(NC(=O)CN2C(=O)C(c3ccc(Cl)cc3)=NC2(C)C)cc1,7%,-6%,4%,-4%,.,-2%
CCOC(=O)c1cnc2ccc(OCC)cc2c1N1CCN(c2ccccc2F)CC1,3%,2%,?,-19%,.,4%
COc1ccc(N=Nc2nc3ccc(Br)cc3n2C)cc1,5%,3%,1.6µM*,-22%,-31%,1%
O=C(COC(=O)c1cnccn1)c1ccc([N+](=O)[O-])cc1,1%,?,16µM*,-19%,-1%,-4%
OCCN(CCO)c1nc(N2CCCCC2)c2nc(N(CCO)CCO)nc(N3CCCCC3)c2n1,?,11%,?,?,-19%,40µM*![fluorescent]
Cc1nc2ccc(NC(=O)c3cccc(S(=O)(=O)N(C)c4ccccc4)c3)cc2s1,-1%,-12%,0%,?,0%,1%
Cc1[nH][nH]c(=O)c1C(c1c(C)[nH][nH]c1=O)c1cn(Cc2ccccc2Cl)c2ccccc12,?,?,11µM*,-18%,-4%,-2%
Cc1ccccc1CN1CCC(CNc2ncnc3onc(-c4ccc(F)cc4)c23)CC1,-19%,-7%,9%,-1%,.,0.071µM*[quencher]
SMILES,TRb-SRC2 inh,Tau fibril FP,Tau fibril ThT,Tau fluor cs,GoLoco inh red,TexasRed fluor
CCOc1ccc(-n2c(Cc3ccccc3)nnc2SCc2nc(-c3cccs3)no2)cc1,-2%,9%,-16%,-23%,.,-20%
CCN(CC)CCNc1nc2ccccc2n1C,-17%,5%,-3%,2%,9%,0%
COc1cccc(NC(=O)Cn2c(=O)n(-c3ccccc3)c(=O)c3ccc(C(=O)NCc4ccc5c(c4)OCO5)cc32)c1,-2%,32µM*,15%,-29%,.,0%
COc1ccc2cc(C3CC(c4ccco4)=NN3S(C)(=O)=O)c(Cl)nc2c1 (stereo not drawn),-4%,1%,?,-21%,26%,1%
NC(C(=O)NC1C(=O)N2C(C(=O)O)=C(Cl)CSC12)c1ccccc1 (stereo not drawn),0%,?,14µM*,-20%,-15%,-3%
Cc1[nH]c2ccccc2c1/C=N/Nc1nc(Nc2ccccc2)nc(N2CCOCC2)n1,-9%,?,?,22µM*[quencher],-2%,-11%
CC1CC(OCC(O)C[N+]2(C)CCOCC2)CC(C)(C)C1 (stereo not drawn),-4%,-7%,-1%,-4%,2.2µM*,0%
N#C/C(=C\c1ccc(-c2cccc(Cl)c2)o1)C(=O)Nc1cccc(C(F)(F)F)c1,?,-4%,-3%,-12%,.,0.089µM*[quencher]
O=C1NN(c2ccc(F)cc2)C(=O)/C1=C\C=C\c1ccco1,7%,?,13µM*,?,3%,6%
O=C1c2cccc(O)c2C(=O)c2c(O)cccc21,-6%,-6%,?,?,-2%,-1%
Cc1nc(S/C(=C/c2ccc(-c3ccc(C(=O)O)cc3)o2)C(=O)O)n[nH]1,1%,-14%,4.5µM*,-13%,1%,-22%
COCCCNC(=O)CSc1nc(-c2ccc(OC)c(OC)c2)[nH]c1-c1ccc(F)cc1,-2%,16%,?,?,.,-2%
CCCc1ccc(-c2ccc(C(=O)Oc3ccc(Br)cc3)cc2)nc1,-27%[53 µM],-8%,-9%,-7%,.,0.035µM*[quencher]
C=CS(=O)(=O)c1ccc(Oc2ccc(S(=O)(=O)C=C)cc2)cc1,4%,?,2µM*,-20%,-19%,0%
COc1ccc2c(c1)-c1nc(N)sc1CC2,7%,?,32µM*,?,-27%,-1%
O=C(Nc1ccccc1)/C(=C\c1cccs1)NC(=O)c1ccccc1,-13%,-7%,-2%,-1%,-8%,0.028µM*[quencher]
COc1ccccc1C1NC=C([N+](=O)[O-])C=C1[N+](=O)[O-] (stereo not drawn),0%,?,11µM*,?,116%,-8%
Cc1[nH]c2ccccc2c1/C=N/Nc1ccccn1,-1%,7%,10µM*,16µM*[quencher],-7%,-4%
CC(=O)OCCNc1cc(SCc2ccco2)c2nonc2c1[N+](=O)[O-],-6%,?,7.1µM*,7.9µM*[quencher],-18%,-17%
